# Measurements taken from PubChem BioAssay AID1851 (National Center for Advancing Translational Sciences (NCATS), 2009).
# “And” between values parts separate entries of the source, which are not always exact repeats. Equal values may be shown once. Hit rate of the full screen: of about 16,000 compounds, about 4,000 (25%) were called active. Roughly 26% stayed inconclusive and do not appear here. Calls come from the whole dose curve; as a rule, active = well fitted curve in the direction sought with a large enough effect; inconclusive = small, poorly fitted or top-dose-only effect, or effect the other way; inactive = no such curve, though single readings can be large or run the other way. These entries were drawn from the full list. Some structures have more than one record in an assay (separate samples or runs), and their calls can disagree.
# Target: Cytochrome P450 2C9 (Homo sapiens) (UniProt P11712)
# Sequence (P11712 whole entry, looked up): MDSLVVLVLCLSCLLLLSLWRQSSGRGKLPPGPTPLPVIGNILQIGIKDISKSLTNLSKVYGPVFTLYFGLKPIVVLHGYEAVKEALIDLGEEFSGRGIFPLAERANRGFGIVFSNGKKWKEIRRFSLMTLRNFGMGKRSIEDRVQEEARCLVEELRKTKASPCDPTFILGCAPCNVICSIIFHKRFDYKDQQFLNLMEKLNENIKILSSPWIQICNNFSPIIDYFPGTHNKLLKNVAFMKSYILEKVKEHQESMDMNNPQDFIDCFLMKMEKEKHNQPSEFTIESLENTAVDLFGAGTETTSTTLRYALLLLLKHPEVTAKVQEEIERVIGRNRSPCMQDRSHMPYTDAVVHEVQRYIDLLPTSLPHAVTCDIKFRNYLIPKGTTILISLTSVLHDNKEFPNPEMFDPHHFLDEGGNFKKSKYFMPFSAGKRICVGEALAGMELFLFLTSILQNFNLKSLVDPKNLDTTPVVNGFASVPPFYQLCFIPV
# Experiment: Cytochrome panel assay with activity outcomes
# Details: recombinant CYP, pro-luciferin dealkylation, luminescence, p450-cyp2c9; series mostly up to 57.1 µM; activity, negative = inhibition: at the top concentration
# % is set by controls: 0 for no effect and ±100 for the full control effect.
SMILES,"activity, negative = inhibition",AC50
CO/N=C1/c2cc(OC)ccc2O[C@@H](c2cccc(OC)c2)[C@H]1O,-0.557% [at 11.4 µM] (inactive),
Cc1nc2cnc(N(C)C)nc2n(Cc2cccs2)c1=O,-0.28% (inactive),
O=C(CSc1nc2ccccc2c(=O)n1CCCO)NCc1ccccc1,,12.6 µM (active)
O=C(N/N=C/c1ccc(F)cc1)c1ccc(Br)cc1,-7.63% (inactive),
N=c1nc(N)nc(N)n1-c1ccc(S(N)(=O)=O)cc1,-1.26% [at 11.4 µM] (inactive),
O=C(O)[C@H]1CCCN(CCC=C(c2ccccc2)c2ccccc2)C1,,inactive and 7.94 µM (active)
Oc1ccc2ccccc2c1/C=C\c1ccc2c(Br)cc(Br)c(O)c2n1,,2.51 µM (active)
CCCCOC(=O)c1cc2c(cn1)[nH]c1ccccc12,,7.94 µM (active)
COC(=O)[C@@]1(Cc2ccc(F)cc2)[C@H]2c3cc(C(=O)N4CCCC4)n(Cc4ccc(S(C)(=O)=O)cc4)c3C[C@H]2CN1C(=O)c1ccccc1,,25.1 µM (active)
COc1ccc(-c2nc3cnc(N(C)C)nc3n(C[C@H]3CCCO3)c2=O)cc1,25.1% (inactive),
c1ccc(-c2ccc(N3CC[C@@]4(CCCNC4)C3)cc2)cc1,-3.55% (inactive),
Clc1ccc(Sc2ccc(/C=N/n3cnnc3)o2)cc1,,7.94 µM (active)
CCOc1ccc2nc3cc(N=Nc4ccc(N)nc4N)ccc3c(N)c2c1,1.7% [at 11.4 µM] (inactive),
Cc1ccc(C)n1N1C(=O)/C(=C\c2ccc(Cl)cc2)SC1=S,,5.01 µM (active)
COc1cc(C(=O)Nc2nc3ccc4nc(C)sc4c3s2)cc(OC)c1OC,-37.3% (inactive),
O=C(c1ccncc1)N1CCC2(CCN(Cc3nccs3)CC2)CC1,2.77% (inactive),
CS[C@@H](CC(=O)O)C(=O)O,-8.91% [at 11.4 µM] (inactive),
CC1CCC(C(=O)O)([C@H](Br)C(=O)O)CC1 (some centres not stated),-6.22% [at 11.4 µM] (inactive),
CC(C)C[C@@H](N)C(=O)Nc1ccc2ccccc2c1,-7.85% [at 11.4 µM] (inactive),
NCCCCC(=O)O,-13.6% (inactive),
Cn1c(=O)c2[nH]c(CCS)nc2n(C)c1=O,10.4% [at 11.4 µM] (inactive),

SMILES,"activity, negative = inhibition",AC50
Cn1c(=O)c2c(n(Cc3ccccc3)c1=O)NC(=O)C2CC(=O)NCc1cccc(Cl)c1 (configuration not stated),,12.6 µM (active)
Cc1ccccc1C(=O)NNC(=O)c1ccoc1C,25% (inactive),
C[C@@H](c1ccccc1)N1C(=O)[C@H]2[C@@H]3[C@H](O)C=CC(=O)[C@H]3CC[C@H]2C1=O,3.06% [at 11.4 µM] (inactive),
Nc1[nH]c(=O)nc2c1ncn2[C@H]1O[C@@H](CO)[C@@H](O)[C@@H]1O,-0.314% [at 11.4 µM] (inactive),
CN(C)/C(CN1CCN(C=O)CC1)=C1\N=C(c2ccccc2)OC1=O,,inactive
S=C(NCc1ccccn1)Nc1cccc(Cl)c1,4.91% (inactive),
COc1ccc(/C=N/NC(=O)c2ccn[nH]2)cc1COc1ccc(F)cc1,,25.1 µM (active)
COC(=O)[C@@]1(Cc2ccc(OC)cc2)[C@H]2c3cc(C(=O)N4CCCC4)n(Cc4ccc(Cl)c(C(F)(F)F)c4)c3C[C@H]2CN1C(=O)c1ccccc1,,20 µM (active)
CNc1ncnc2c1ncn2[C@@H]1O[C@@H](CO)[C@H](O)[C@@H]1O,-1.43% (inactive),
C/C(=N\NC(=O)c1cccc(Cl)c1)c1cccc(NC(=O)C(C)C)c1,-1.8% (inactive),
Cc1ccc(-c2ccc(=O)n(CC(=O)NCc3ccco3)n2)cc1,,7.94 µM (active)
COc1cccc(N(CC(=O)Nc2cccc(C(C)=O)c2)S(C)(=O)=O)c1,,25.1 µM (active)
CCN1C(=O)[C@H]2[C@H]3[C@H](O)[C@H](O)C/C(=N/O[C@@H](C)c4cn([C@H](CO)Cc5ccccc5)nn4)[C@@H]3CC[C@@H]2C1=O,-13.4% [at 11.4 µM] (inactive) and 2.69% [at 11.4 µM] (inactive),
CC(C)(CO)[C@H](O)C(=O)NCCCO,-1.14% [at 25.6 µM] (inactive),
Cc1cc2c(nc1C)CCCCN2C[C@H](C)O/N=C\[C@@H](C)[C@H](OCc1ccccc1)C(C)C,-8.65% [at 11.4 µM] (inactive),
O=C1[C@@H]2C=CC=CC2=NC(=S)N1CCN1CCC(=C(c2ccc(F)cc2)c2ccc(F)cc2)CC1,,31.6 µM (active)
Cc1ccc(NC(=O)c2ccc(NCC3CCCO3)c([N+](=O)[O-])c2)cc1Cl (configuration not stated),,1.12 µM (active)
CCCCC1CCC(c2nc(-c3ccccn3)no2)CC1 (configuration not stated),,14.1 µM (active)
O=C(O)CNCCc1ccccc1,12.3% [at 11.4 µM] (inactive),
CC1(C)CC(O)CC(C)(C)N1CC(O)COCCOc1ccc(Br)cc1 (configuration not stated),14.8% (inactive),
COc1cc(/C=N\NC(=O)C2C(=O)NCC2c2ccccc2)cc(OC)c1O (configuration not stated),-17% (inactive),
